Data: PubChem BioAssay (NCATS)
Results filed as inconclusive are left out. The source made the active and inactive calls. Calls follow the shape of the dose curve; as a rule, active = well fitted cell-killing curve with a large enough effect; inconclusive = small, poorly fitted or top-dose-only effect; inactive = flat fitted curve, though single readings scatter.

assay: qHTS of pediatric cancer cell lines to identify multiple opportunities for drug repurposing: Confirmatory screen for BT-12 cells (AID 1347112); details: BT-12 rhabdoid tumor cells, viability; series mostly up to 45.9 µM; also: nearly all actives have a fitted effect of over 55% in size
Method in brief: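 Cells (500-1,000/well) in growth media were settled 5 h at 37 degrees C, then given compounds for 48 h. Viability was read as CellTiter-Glo luminescence. Primary runs used MIPE at 11 points (0.78 nM-46 µM) and NPC at 8 points (0.59 nM-46 µM); follow-ups used 11 points.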
Potency is read from the fitted curve at half-maximal effect.

Row | SMILES | Potency
1 | C=CCON=C(C[C@H]1O[C@@H]2O[C@]3(C)CC[C@@H]4[C@H](C)CC[C@@H]([C@H]1C)[C@@]24OO3)[C@H]1O[C@@H]2O[C@]3(C)CC[C@H]4[C@H](C)CC[C@@H]([C@@H]1C)[C@@]24OO3 | 261 nM (active)
2 | Cc1ccccc1-n1c(Cn2ncc3c(N)ncnc32)nc2cccc(C)c2c1=O | 18500 nM (active)
3 | CC(C)[C@]12O[C@@H]1[C@@H]1O[C@]13[C@]1(O[C@H]1C[C@@H]1C4=C(CC[C@@]13C)C(=O)OC4)[C@H]2O | 36.9 nM (active)
4 | O=C(N[C@H]1CN2CCC1CC2)c1ccc(Cl)cc1 | inactive
5 | CC(C)(C)C(O)C(Oc1ccc(Cl)cc1)n1cncn1 (stereo unspecified) | inactive
6 | C[C@H]1CCCC=CC2C[C@H](O)C[C@@H]2[C@H](O)C=CC(=O)O1 (stereo partly specified) | 165 nM (active)
